Compound activity (PubChem BioAssay)
HEK293 tox – kills HEK 293 cells; HEK 293 viability, ATP luminescence (CellTiter-Glo), 48-72 h; Potency, µM (titrated, usually from 115 µM), most hits filed as inhibitors; 94,000 tested, 6.6% active; also: nearly all actives have a fitted effect of over 60% in size
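qHTS cytotoxicity; HEK 293, 250 cells/well; compound pinned; 48 or 72 hr, 37 degree Celsius, 5% CO2, 95% humidity; CellTiter-Glo, 10 min RT; luminescence (ATP).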
NIH3T3 tox – kills NIH 3T3 cells; NIH 3T3 viability, CellTiter-Glo ATP luminescence, 48-72 h; Potency, µM (doses to about 96.7 µM), most hits filed as inhibitors; 94,000 tested, 4.3% active; AID 1345082; also: nearly all actives have a fitted effect of over 55% in size
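Luminescent ATP readout (CellTiter-Glo, 10 min RT) after 48 or 72 hr compound exposure of NIH 3T3 cells seeded at 400 cells/well in 1536-well format; quantitative HTS.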
FLuc inh – inhibitors of firefly (Photinus pyralis) luciferase; Potency, µM (doses to about 115 µM), hits mostly inhibitors; purified P. pyralis luciferase, luminescence, biochemical; 76,000 tested, 2.5% active; AID 1347043; P08659; also: nearly all actives have a fitted effect of over 65% in size
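Purified 10nM P. pyralis luciferase with 10uM D-luciferin and 10uM ATP in 50mM Tris acetate pH 7.5, 10mM Mg acetate, 0.01% Tween-20, 0.05% BSA. qHTS titration; luminescence read by CCD imager.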
hNpr1 antagonist – human Npr1 receptor antagonism | 76,000 tested, 1.6% active | HEK293 hNpr1 GloSensor cGMP, ANP-stimulated luminescence | P16066 | Potency, µM (top dose mostly 46.3 µM), actives largely listed as inhibitors; calls by dose curve; also: nearly all actives have a fitted effect of over 60% in size
Target sequence (P16066 whole entry, looked up): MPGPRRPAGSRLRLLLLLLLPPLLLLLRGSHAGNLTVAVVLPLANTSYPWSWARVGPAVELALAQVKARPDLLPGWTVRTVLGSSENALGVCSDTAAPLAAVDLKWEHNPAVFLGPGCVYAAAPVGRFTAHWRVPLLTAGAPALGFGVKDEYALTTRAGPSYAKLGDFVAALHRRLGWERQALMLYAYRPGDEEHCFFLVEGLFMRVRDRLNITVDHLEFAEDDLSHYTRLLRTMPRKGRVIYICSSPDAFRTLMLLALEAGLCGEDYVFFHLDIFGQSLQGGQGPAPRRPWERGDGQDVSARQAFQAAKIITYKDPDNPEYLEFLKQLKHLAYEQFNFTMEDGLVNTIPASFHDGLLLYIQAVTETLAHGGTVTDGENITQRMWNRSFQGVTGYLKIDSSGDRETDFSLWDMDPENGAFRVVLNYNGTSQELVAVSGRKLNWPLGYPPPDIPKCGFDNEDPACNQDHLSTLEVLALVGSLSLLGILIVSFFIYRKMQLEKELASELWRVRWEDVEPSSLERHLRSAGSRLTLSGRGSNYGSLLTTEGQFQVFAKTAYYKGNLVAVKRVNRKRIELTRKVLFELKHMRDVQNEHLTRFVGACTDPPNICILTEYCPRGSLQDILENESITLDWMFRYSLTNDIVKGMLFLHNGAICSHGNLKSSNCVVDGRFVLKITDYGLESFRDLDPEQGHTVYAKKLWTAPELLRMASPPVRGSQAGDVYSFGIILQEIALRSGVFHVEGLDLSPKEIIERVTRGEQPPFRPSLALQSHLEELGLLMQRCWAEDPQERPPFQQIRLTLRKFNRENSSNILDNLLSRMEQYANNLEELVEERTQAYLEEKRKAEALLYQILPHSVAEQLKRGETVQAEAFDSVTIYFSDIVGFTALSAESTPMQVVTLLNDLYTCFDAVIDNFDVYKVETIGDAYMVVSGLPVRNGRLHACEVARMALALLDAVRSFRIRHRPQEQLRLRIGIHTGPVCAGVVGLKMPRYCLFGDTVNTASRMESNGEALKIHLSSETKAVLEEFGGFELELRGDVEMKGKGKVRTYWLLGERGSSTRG
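Compound pre-incubated 30 min at room temperature on GloSensor-loaded HEK293 cells stably carrying hNpr1 and the pGS-40F cGMP biosensor. Stimulation uses hNppA at 0.1 nM final; luminescence is taken at baseline and 20 min post-agonist.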
Hits are given with their value; - = inactive; ? = inconclusive; . = no result given. Compounds with a hit are over-represented: about 11% of the library has one in this group of screens. Unless noted, calls follow the shape of the dose curve; as a rule, active = well fitted curve in the direction sought with a large enough effect; inconclusive = small, poorly fitted or top-dose-only effect, or another doubt; inactive = no such curve, though single readings can be large; an effect the other way counts as inactive or inconclusive.

SMILES | HEK293 tox | NIH3T3 tox | FLuc inh | hNpr1 antagonist
COc1cc(=O)n2c(c1C(=O)Nc1cc(C)ccc1F)CCCC2 | - | - | - | -
O=C(C1CCN(c2nc(-c3ccccc3)nc3c2CCC3)CC1)N1C[C@H]2CC[C@H]1C2 | - | - | - | -
CCN1c2cc(C(=O)Nc3ccc(Cl)cc3)ccc2C(=O)N2CCCC21 (stereo not given) | - | - | - | -
Cc1nnc(-c2cc(-c3ccc(CO)cc3)ccn2)n1Cc1ccccc1 | ? | ? | - | -
C[C@@H](N)C(=O)N1CCC(C(=O)Nc2cccc(-c3cccc(Cl)c3)c2)CC1 | 40µM | 28µM | - | -
COCCNC(=O)c1cn2cc(-c3ccc(C)cc3)sc2n1 | 100µM | ? | . | .
O=C(CN1C(=O)C(Oc2ccc(F)cc2)C12CCCCC2)NCC1CC1 (stereo not given) | ? | - | . | .
Cc1nn(-c2ccccc2)c2c1C(C(C)C)N(C1CN(C(=O)c3ccc(Cl)cc3)C1)C2=O (stereo not given) | 32µM | ? | . | .
CCOCCNC(=O)C1CCCN(Cc2cccc(-c3ccccc3OC)c2)C1 (stereo not given) | 39.8µM | ? | . | .
Cc1nn(-c2ccccc2)c2c1C(C(C)C)N(C1CCN(C(=O)Nc3ccccc3)CC1)C2=O (stereo not given) | - | - | . | .
C=CCNC(=O)CCc1c(C)nn(-c2ccc(F)cc2)c1Oc1ccc(F)cc1F | 35µM | ? | - | -
O=C(Nc1cnc(-c2ccc(Cl)cc2)nc1)c1ccccc1Cl | ? | - | 0.63µM | ?
COc1ccc(C2(C(=O)NCC3CCCCC(=O)N3)CC2)cc1 (stereo not given) | - | - | . | .
CCNC(=O)Cc1ccc(N(Cc2cccc(F)c2)C(=O)c2ccco2)cc1 | ? | - | - | -
CC(C)N1C(=O)CO[C@H]2CCN(Cc3ccncc3Cl)CC[C@@H]21 | ? | ? | - | -
O=C1NN=C(C2CC2)C12CCN([S+](=O)([O-])c1cccc(C(F)(F)F)c1)CC2 | ? | ? | - | -
Cc1cc(C)cc(-c2ccc(CN3CCCC(NC(=O)c4ccncc4)C3)cc2)c1 (stereo not given) | 28µM | 25µM | . | .
CCCCNC(=O)CC(c1ccc(OC)cc1OC)c1c[nH]c2c(CC)cccc12 (stereo not given) | ? | ? | - | -
COc1cc(-c2noc(-c3ncn4c3COC(c3ccc(F)cc3)C4)n2)cc(OC)c1OC (stereo not given) | ? | ? | - | -
CC1(C(=O)NCc2cccnc2)CCCc2cnc(NCc3ccccc3)nc21 (stereo not given) | ? | 50µM | - | -
OCCC1CN(c2cc(C(F)(F)F)ccn2)CCN1CC1CCCCC1 (stereo not given) | ? | ? | - | -
O=C(N[C@H]1CCN2C(=O)c3cc(-c4ccc(Cl)cc4)ccc3NC(=O)[C@H]12)c1cnccn1 | 79µM | ? | - | -
CC(=O)c1ccc(NC(=O)CN2C(=O)NC3(CCC(C(C)(C)C)CC3)C2=O)cc1 (stereo not given) | ? | ? | - | -
COc1ccnc(-c2nnc3ccc(NC4CCOCC4)nn23)c1 | - | 79µM | - | -
O=C(c1ccc(C(F)(F)F)cc1)N1CCN(C(=O)c2nc3cccnc3n(CCc3ccccc3)c2=O)CC1 | 44.7µM | ? | . | .
SMILES | HEK293 tox | NIH3T3 tox | FLuc inh | hNpr1 antagonist
COc1cccc(-c2nccc3c(=O)cc(N(C)C)oc23)c1 | - | 71µM | - | -
COc1cccc(-c2ccc(C(=O)NCCNC(C)=O)cc2)c1 | - | - | . | .
COc1ccc2cc(C3CN(Cc4nc(C(N)=O)no4)CCO3)ccc2c1 (stereo not given) | - | - | - | -
COc1cccc(CN2Cc3nc(N(C)c4ccccc4)ccc3OCC2=O)c1 | 89µM | ? | ? | ?
O=C(CCc1cc(=O)[nH]o1)N[C@H](c1ccccn1)C1CC(O)C1 (stereo not given in full) | - | - | - | -
NCc1cccc(-c2cccc(O)c2)c1 | - | - | . | .
O=C(NCc1ccccc1)NC[C@H]1Cn2c(-c3ccc(Cl)cc3)cnc2CO1 | - | ? | - | -
COc1ccc(C2(C(=O)N(C)Cc3ccc(OC(F)(F)F)cc3)CCOCC2)cc1 | 50µM | ? | . | .
COc1ccccc1CC(=O)N1CCCc2ncc(C(=O)N3CCCC[C@@H]3Cc3ccccc3)cc21 | ? | - | - | -
COc1ccc(-c2nnc(C[C@@H]3C[C@@H](C(C)C)[C@H](CNCc4ccco4)C=C3C)o2)cc1 | 45µM | ? | - | ?
Cc1nn(-c2ccccc2)c2c1C(C(C)C)N(C1CCN(C(=O)c3ccncc3)C1)C2=O (stereo not given) | ? | - | . | .
O=C(Nc1ccccc1Cl)N1CCC(n2cc(C3CCCC3)nn2)CC1 | ? | - | - | -
CC(=O)c1cccc(NC(=O)CN2C(=O)NC3(CCC(C(C)(C)C)CC3)C2=O)c1 (stereo not given) | ? | 40µM | - | -
O=C(C1CCCCCC1)N1CCC(n2cc(C3CCCCC3)nn2)CC1 | 89µM | ? | - | ?
CSCC(=O)N1CCCC(CCc2cccc(F)c2)C1 (stereo not given) | 20µM | ? | ? | -
CN(CC1CCOCC1)C(=O)Nc1cc(F)ccc1F | - | - | - | -
Fc1ccc2c(c1)nc1n2[C@@H](CNCc2ccccn2)COC1 | ? | ? | - | -
O=C(NCCc1ccc(Cl)cc1)c1nc2cccnc2n(Cc2ccccc2)c1=O | 89.1µM | ? | . | .
COc1ccc(C2(C(=O)N3CCCCCC3c3nc(C4CC4)no3)CC2)cc1 (stereo not given) | ? | ? | - | -
CCCNC(=O)[C@@H]1Cc2cn(Cc3cccnc3)c3cccc(c23)[C@H](CC(C)C)N1 | ? | 89µM | - | -
O=C(c1cccs1)N1CCCN(C(=O)C2CC2)c2ccccc21 | - | - | - | -
COc1ccc(OC)c(CN2CCC3(CC2)OC(=O)N(Cc2ccc(O)cc2)C3(C)c2ccccc2)c1 (stereo not given) | ? | ? | - | ?
COc1ccccc1-c1cccc(CN2CCCC(C(=O)N3CCCCC3)C2)c1 (stereo not given) | 79.4µM | ? | . | .
CC(=O)Nc1ccc(CN(C)Cc2ccccc2C(F)(F)F)cc1 | 89.1µM | ? | - | -
O=C(Nc1ccc2c(N3CCOCC3)ncnc2c1)c1ccc(Br)o1 | 40µM | ? | - | -
Cc1noc(C)c1[S+](=O)([O-])N1CCc2nc(-c3ccccc3)nc(-c3ccc(Cl)cc3)c2C1 | - | - | . | .
CN(C)c1ccc(C(=O)NC2CCN(c3cc(-c4ccc(F)cc4)[nH]n3)C2)cc1 (stereo not given) | ? | ? | - | -
